Bioassay records: PubChem BioAssay, National Center for Advancing Translational Sciences (NCATS)
Most compounds without a hit are left out; they make up all but 3.2% or so of the library.
IL2 activator – activates IL-2 in a cell-based reporter assay. IL-2 activation reporter assay, cell-based qHTS; stimulated with anti-CD3/CD4/CD28 beads; in transgenic mouse T cells. activation, % (series mostly up to about 46 µM). actives 0.065% (n = 360,000); in the data active means activation above about 50%; inconclusive means mostly about 30% to 49%; further: 0% is about no effect
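Screening format: compound pinned onto unstimulated transgenic mouse T cells, 60 min incubation, then anti-CD3/anti-CD4/anti-CD28 bead stimulation for 18 hours at 37 degrees C, followed by EGFP and DsRed detection.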
p53 reactivator – re-activators of mutant p53. H1299 p53-A138V BP100-luciferase reporter, luminescence, 24 h. Potency, µM (titrated, usually from 92.2 µM), for the others: at the top dose activity change, positive = activation, most hits filed as activators. actives 0.063% (n = 320,000); further: potency means the concentration at half of the fitted maximal effect; % of control where 0% means no effect; nearly all actives have a fitted effect of over 45% in size
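p53-null H1299 cells stably carrying temperature-sensitive p53-A138V and a BP100-luciferase reporter were pinned with compounds (4-point, 1:5 series) and held 24 hrs at 37 deg C. Luminescence was read 10 min after detection reagent.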
Nrf2 activator – activates Nrf2 signaling | Potency, µM (doses to about 46.1 µM), without a hit: at the top dose activation, hits mostly activators | actives 0.31% (n = 410,000) | AREc32 ARE-luciferase reporter (MCF7-derived line), luminescence, 24 h; further: potency means the concentration at half of the fitted maximal effect; % of control where 0% means no effect; nearly all actives have a fitted effect of over 65% in size
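Reporter line AREc32 (ARE-Fluc), seeded overnight in OPTI-MEM with 5% FBS; compound pin-transferred, 24 hr at 37 deg C, 5% CO2; luminescent read-out.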
BRCA1 expr act – BRCA1 expression activation; actives 1.1% (n = 380,000); MCF7-BRCA1-FFLuc reporter, luminescence, 48 h; response scale: scaled: vehicle 0%, 10 µM genistein 100%; Potency, µM (series often up to 46.1 µM), for inactives: at the highest dose activation, usual class: activators; further: potency means the concentration at half of the fitted maximal effect; nearly all actives have a fitted effect of over 80% in size
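MCF7-BRCA1-FFLuc, 2000 cells/well; 2 h attach, 37 °C/5% CO2; compound 48 h; luciferase substrate 15 min; luminescence end-point. Norm. to genistein 10 microM max activation and DMSO; concentration-response curves fitted.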
A549 tox – counter-screen for Nrf2 inhibitors: cytotoxicity in A549 cells. A549 ARE-Fluc cells, CellTiter-Fluor viability, 18-24 h. Potency, µM (top dose mostly 46 µM), for inactives: at the top dose activity change, negative = cytotoxicity, hits mostly inhibitors. actives 0.16% (n = 390,000); further: potency means the concentration at half of the fitted maximal effect; on the % scale 0 is the no-effect control and ±100 the full control effect
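A549 ARE_Fluc cells in 5% FBS OPTI-MEM were exposed to compounds in concentration-response for 18-24 h at 37 deg C. Viability was read by CellTiter-Fluor fluorescence (Ex 405/Em 525) after 30 min, before the luciferase read.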
Nrf2 block – blocks Nrf2 signaling. A549 ARE-Fluc reporter, luciferase luminescence, 18-24 h. Potency, µM (doses to about 46 µM), without a hit: at the top dose activity change, negative = inhibition, actives largely listed as inhibitors. actives 2.1% (n = 360,000). AID 504444; further: potency means the concentration at half of the fitted maximal effect; on the % scale 0 is the no-effect control and ±100 the full control effect; nearly all actives have a fitted effect of over 60% in size
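In this cell-based qHTS, ARE-driven firefly luciferase in A549 cells reports Nrf2 activity; the luminescent signal after BugLite lysis is the measured value, with a prior CellTiter-Fluor read for cell health.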
Starred values were filed as active, the others as inactive. Unless noted, the call rests on the fitted dose curve; in most records, active means well fitted curve in the direction sought with a large enough effect; inconclusive means small, poorly fitted or top-dose-only effect, or another doubt; inactive means no such curve, though single readings can be large; an effect the other way counts as inactive or inconclusive.

Screening CCc1ccccc1NC(=O)c1oc(=O)c2ccccc2c1-c1ccccc1 returned Nrf2 activator 13% and A549 tox 0%.
`O=c1c(Cl)c(Nc2cccc(Cl)c2)cnn1-c1nc2ccccc2s1` gave IL2 activator -1, p53 reactivator inconclusive, Nrf2 activator 25%, BRCA1 expr act 14µM*, A549 tox -11% and Nrf2 block inconclusive.
For CC(=O)c1cccc(NC(=O)c2cc(-c3ccc4c(c3)OCCO4)on2)c1 the results were Nrf2 activator -1%, BRCA1 expr act inconclusive, A549 tox -5% and Nrf2 block inconclusive.
For Cc1ccc(OCC(=O)N2CCCCC2)c(Br)c1 the results were IL2 activator 0, p53 reactivator inconclusive, Nrf2 activator 1%, BRCA1 expr act 11µM*, A549 tox inconclusive and Nrf2 block inconclusive.
Screening COc1cccc(-n2c(SCC(=O)Nc3ccc4c(c3)OCO4)nc3c([nH]c4ccccc43)c2=O)c1 returned Nrf2 activator 0%, BRCA1 expr act -10% and A549 tox -25%.
CCC(C)NC(=O)CCC(=O)N1Cc2ccccc2Oc2ncccc21 (configuration not stated) was read as Nrf2 activator -1%, A549 tox 7% and Nrf2 block inconclusive.
`CCOC(=O)c1ccc(NC(=O)c2nc(S(=O)(=O)Cc3ccccc3)ncc2Cl)cc1` gave IL2 activator -3, p53 reactivator -19%, Nrf2 activator 3.2µM*, BRCA1 expr act -48%, A549 tox inconclusive and Nrf2 block inconclusive.
For CCCC(=O)NC(NC(=S)Nc1ccc(S(N)(=O)=O)cc1)C(Cl)(Cl)Cl (configuration not stated) the results were IL2 activator 2, p53 reactivator -5%, Nrf2 activator 2%, BRCA1 expr act -10%, A549 tox 4% and Nrf2 block 8%.
For CCOc1ccc(-n2c(Cc3ccccc3)nnc2SCc2nc(-c3cccs3)no2)cc1 the results were Nrf2 activator 6%, BRCA1 expr act 6%, A549 tox inconclusive and Nrf2 block 18µM*.
Screening CC(C)C/C=C1\CCc2c([nH]c3ccccc23)C1=O returned IL2 activator -2, p53 reactivator 11%, Nrf2 activator 27%, BRCA1 expr act 8.9µM*, A549 tox 16% and Nrf2 block inconclusive.
`Nc1ccc2oc(=O)c3ccccc3c2c1` gave IL2 activator -1, p53 reactivator 4%, Nrf2 activator 6%, BRCA1 expr act 11µM*, A549 tox -9% and Nrf2 block 3%.
For COc1cccc(N2CC(NC(=O)/C=C\c3ccc4c(c3)OCO4)CC2=O)c1 (configuration not stated) the results were Nrf2 activator 6% and A549 tox 10%.
For Cc1ccc(NC(=O)C2CCCN(S(=O)(=O)c3ccc4c(c3)oc(=O)n4C)C2)cc1Cl (configuration not stated) the results were Nrf2 activator 1%, BRCA1 expr act 6%, A549 tox 12% and Nrf2 block -4%.
For Cc1[nH]c2ccccc2c1C1(O)C(=O)N(Cc2ccccc2)c2ccc(Cl)cc21 (configuration not stated) the results were Nrf2 activator 0%, BRCA1 expr act -32%, A549 tox -3% and Nrf2 block 11%.
O=C(Nc1nnc(C2CCCO2)s1)c1ccc(Br)cc1 (configuration not stated) was read as IL2 activator -1, p53 reactivator 14%, Nrf2 activator 3%, BRCA1 expr act 11µM* and A549 tox -8%.
Screening O=C1CCC2=C1C1(CCCC1)N=C(Nc1nc3ccccc3o1)N2 returned A549 tox -4% and Nrf2 block inconclusive.
`O=C(CCS(=O)(=O)c1cc(Br)cc2c1N(C(=O)C1CC1)CC2)N1CCN(c2cccc(Cl)c2)CC1` gave Nrf2 activator -1%, A549 tox 0% and Nrf2 block -6%.
